A short description of assay [1]: ATG_PBREM_CIS: Attagene CIS-FACTORIAL HepG2 Assay for human Phenobarbital-responsive Enhancer Module (PBREM) (AID 2282955). The settings on record: HepG2 PBREM cis-reporter, Attagene multiplexed transcription; actives raise or lower the signal. The method, boiled down: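 HepG2 cells transiently transfected with multiple cis-regulated reporter units measure endogenous transcription factor activity; 24 h compound exposure. Reporter mRNA quantified by RT-PCR, fluorescent labelling, HpaI digestion and capillary electrophoresis; bidirectional fit versus DMSO.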

Assay [2] has as its target Paired box protein Pax-6 (Homo sapiens) (UniProt P26367). In words: ATG_Pax6_CIS: Attagene CIS-FACTORIAL HepG2 Assay for human Paired Box 6 (PAX6) (AID 2282956). The conditions noted are these: HepG2 CIS-FACTORIAL PAX6 reporter transcription, RNA readout; actives raise or lower the signal. The method, boiled down:
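Multiplexed cis-reporter HepG2 system; 24 h treatment; reporter mRNA read by RT-PCR/CE fluorescence; bidirectional fit vs DMSO.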

Assay [3] is described as follows: ATG_PXRE_CIS: Attagene CIS-FACTORIAL HepG2 Assay for human Pregnane X Receptor Element (PXRE) (AID 2282957). The conditions noted are these: HepG2 Attagene CIS-FACTORIAL PXRE reporter, mRNA; actives raise or lower the signal. The method, boiled down:
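HepG2 cells transiently transfected with cis-element-driven multiplexed reporter units; after 24 h chemical exposure, reporter mRNA measured by RT-PCR, 6-FAM labelling, HpaI digestion and capillary electrophoresis. Bidirectional fitting relative to DMSO.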

Assay [4] is described as follows: ATG_PPRE_CIS: Attagene CIS-FACTORIAL HepG2 Assay for human Peroxisome Proliferator-activated Response Element (PPRE) (AID 2282958). The settings on record: HepG2 PPRE cis-element reporter, Attagene transcription factor profiling; actives raise or lower the signal. The procedure, abridged:
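HepG2 cells are transiently transfected with multiplexed cis-promoter reporter units to report endogenous PPAR activity. After 24 h dosing, reporter mRNA is read by RT-PCR and capillary electrophoresis. Fitting is bidirectional against DMSO.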

A short description of assay [5]: ATG_RORE_CIS: Attagene CIS-FACTORIAL HepG2 Assay for human RAR-related Orphan Receptor Element (RORE) (AID 2282959). The conditions noted are these: HepG2 Attagene cis-factorial RORE reporter, mRNA; actives raise or lower the signal. The procedure, abridged: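 HepG2 cells carrying transiently transfected cis-regulated reporter units; RORE-driven reporter mRNA quantified 24 h post-dosing by RT-PCR, 6-FAM primer extension, HpaI digestion and capillary electrophoresis. Bidirectional fit versus DMSO.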

Assay [6] in a line: ATG_Sox_CIS: Attagene CIS-FACTORIAL HepG2 Assay for human SRY-box transcription factor (SOX) (AID 2282960). The conditions noted are these: HepG2 Attagene cis-factorial SOX reporter, mRNA; actives raise or lower the signal. The procedure, abridged: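 HepG2 cells transiently transfected with multiple cis-regulated reporter units, then dosed for 24 h. Reporter mRNA quantified by RT-PCR, fluorescent labelling, HpaI digestion and capillary electrophoresis; bidirectional fit versus DMSO.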

Assay [7] has as its target Transcription factor Sp1 (Homo sapiens) (UniProt P08047). Put plainly: ATG_Sp1_CIS: Attagene CIS-FACTORIAL HepG2 Assay for human Specificity Protein 1 (Sp1) (AID 2282961). The conditions noted are these: HepG2 Sp1 cis-reporter transcription, actives raise or lower the signal. The method, boiled down:
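HepG2 cells transiently transfected with multiplexed cis-regulated reporter constructs, chemical exposure 24 h. Reporter mRNA quantified by RT-PCR with capillary electrophoresis; bidirectional fit relative to DMSO.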

Assay [8] is described as follows: ATG_SREBP_CIS: Attagene CIS-FACTORIAL HepG2 Assay for human Sterol Regulatory Element Binding (SREBP) (AID 2282962). The settings on record: HepG2 Attagene cis-factorial SREBP reporter, mRNA; actives raise or lower the signal. The method, boiled down:
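mRNA induction of transfected cis-promoter reporters in HepG2 cells, 24 h post-dose. Detection: RT-PCR with 6-FAM-labelled products, HpaI digest, capillary electrophoresis. DMSO served as negative control and baseline.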

Assay [9] concerns the target Signal transducer and activator of transcription 3 (Homo sapiens) (UniProt P40763). In words: ATG_STAT3_CIS: Attagene CIS-FACTORIAL HepG2 Assay for human Signal Transducer and Activator of Transcription 3 (STAT3) (AID 2282963). The conditions noted are these: HepG2, Attagene cis-factorial STAT3 reporter transcription; actives raise or lower the signal. The method, boiled down: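 Transcript-level reporter assay. HepG2 transient MRTU transfection, 24 h exposure, fluorescence detection after RT-PCR and CE; DMSO baseline.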

Assay [10] can be described thus: ATG_TA_CIS: Attagene CIS-FACTORIAL HepG2 Assay for human TA Basal Promoter (AID 2282964). The conditions noted are these: HepG2 Attagene CIS-factorial TA basal promoter reporter; actives raise or lower the signal. The method, boiled down: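 HepG2 cells transiently transfected with multiple reporter units under cis promoter elements, reporting endogenous transcription factor activity; this endpoint tracks the TA basal promoter as background control. Reporter mRNA after 24 h dosing measured by RT-PCR/capillary electrophoresis; bidirectional fits versus DMSO.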

“And” between values parts separate entries of the source, which are not always exact repeats. Identical values can stand only once. The source made the active and inactive calls. The calls were made as follows: active = hit-call score of the fitted dose curve at least 0.9, where 1 is the maximum; inactive = score below 0.9.

Sequence of Signal transducer and activator of transcription 3 (Homo sapiens) (P40763 whole entry, looked up): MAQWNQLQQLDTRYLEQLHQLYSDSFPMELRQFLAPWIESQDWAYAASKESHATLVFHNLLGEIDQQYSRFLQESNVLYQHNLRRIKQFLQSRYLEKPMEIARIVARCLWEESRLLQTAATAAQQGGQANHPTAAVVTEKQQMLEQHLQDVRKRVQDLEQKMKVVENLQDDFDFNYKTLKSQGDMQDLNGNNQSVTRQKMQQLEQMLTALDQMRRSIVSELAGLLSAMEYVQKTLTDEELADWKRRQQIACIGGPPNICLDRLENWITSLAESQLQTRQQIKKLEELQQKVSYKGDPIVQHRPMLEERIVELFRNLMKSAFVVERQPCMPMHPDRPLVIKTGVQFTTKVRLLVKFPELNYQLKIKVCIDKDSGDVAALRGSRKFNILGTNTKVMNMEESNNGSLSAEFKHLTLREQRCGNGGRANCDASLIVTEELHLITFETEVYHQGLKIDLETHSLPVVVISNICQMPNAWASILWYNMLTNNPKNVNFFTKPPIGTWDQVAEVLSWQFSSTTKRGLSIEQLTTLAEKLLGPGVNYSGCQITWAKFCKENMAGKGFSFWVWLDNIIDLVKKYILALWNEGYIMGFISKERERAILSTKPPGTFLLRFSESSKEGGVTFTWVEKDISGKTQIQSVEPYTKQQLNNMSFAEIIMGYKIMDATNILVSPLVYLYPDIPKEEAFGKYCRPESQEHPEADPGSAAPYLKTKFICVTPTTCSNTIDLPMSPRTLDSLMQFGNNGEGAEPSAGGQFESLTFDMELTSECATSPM
Sequence of Paired box protein Pax-6 (Homo sapiens) (P26367 whole entry, looked up): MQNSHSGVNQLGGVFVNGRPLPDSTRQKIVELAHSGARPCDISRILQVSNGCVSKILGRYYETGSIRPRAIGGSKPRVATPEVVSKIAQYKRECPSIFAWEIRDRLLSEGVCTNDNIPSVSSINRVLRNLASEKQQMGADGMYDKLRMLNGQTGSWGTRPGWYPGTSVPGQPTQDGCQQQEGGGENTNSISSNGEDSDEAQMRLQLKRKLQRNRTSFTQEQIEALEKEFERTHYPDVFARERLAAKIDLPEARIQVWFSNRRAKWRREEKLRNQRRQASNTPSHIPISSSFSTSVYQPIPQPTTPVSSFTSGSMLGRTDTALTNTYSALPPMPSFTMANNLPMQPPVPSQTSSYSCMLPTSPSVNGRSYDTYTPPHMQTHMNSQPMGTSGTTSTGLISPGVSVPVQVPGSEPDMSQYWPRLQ
Sequence of Transcription factor Sp1 (Homo sapiens) (P08047 whole entry, looked up): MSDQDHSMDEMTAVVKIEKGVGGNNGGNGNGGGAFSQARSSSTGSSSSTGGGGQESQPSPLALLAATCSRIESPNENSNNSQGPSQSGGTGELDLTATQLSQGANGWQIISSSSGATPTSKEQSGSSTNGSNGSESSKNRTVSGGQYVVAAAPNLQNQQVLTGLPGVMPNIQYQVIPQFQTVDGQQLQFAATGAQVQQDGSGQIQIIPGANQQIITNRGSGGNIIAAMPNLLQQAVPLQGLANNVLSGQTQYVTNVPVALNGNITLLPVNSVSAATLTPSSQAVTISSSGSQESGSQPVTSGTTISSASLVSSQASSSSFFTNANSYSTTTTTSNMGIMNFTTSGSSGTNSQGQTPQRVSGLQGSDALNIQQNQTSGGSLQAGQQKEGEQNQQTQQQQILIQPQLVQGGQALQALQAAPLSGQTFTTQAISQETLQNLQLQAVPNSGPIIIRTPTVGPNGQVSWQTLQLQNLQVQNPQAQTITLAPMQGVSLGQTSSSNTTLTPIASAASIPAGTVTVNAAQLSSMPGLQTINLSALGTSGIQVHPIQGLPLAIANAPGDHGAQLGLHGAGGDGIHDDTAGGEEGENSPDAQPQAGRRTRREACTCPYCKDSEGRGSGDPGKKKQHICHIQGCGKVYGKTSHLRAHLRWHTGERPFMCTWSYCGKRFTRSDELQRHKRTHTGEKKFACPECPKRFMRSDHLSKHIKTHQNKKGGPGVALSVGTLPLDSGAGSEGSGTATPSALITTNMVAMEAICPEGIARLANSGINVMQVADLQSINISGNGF

On to `O=C(O)C=CC(F)(C(F)(F)F)C(F)(F)F`, for which the outcome in assay [1], in assay [2], in [3], in assay [4], in assay [5] and in [6] was inactive. For the same compound, the outcome in [7], in [8], in [9] and in [10] was inactive.

With `Nc1ccc([N+](=O)[O-])cc1Cl`, the outcome in assay [1], in assay [2], in assay [4], in assay [5], in [6] and in assay [7] was inactive. The result in [8], in assay [9] and in [10] was inactive. Moreover, the AC50 in assay [3] was 67.3 µM (active).

On to `Nc1ccc(Sc2ccc(N)cc2)cc1`, for which the AC50 in [1] is 100 µM (active); in assay [3], 41.2 µM (active); in assay [4], 51.2 µM (active); in assay [5], 36.6 µM (active). In addition, the result in assay [2], in assay [6], in assay [7], in assay [8], in assay [9] and in assay [10] was inactive.

Consider `CCCCC(CC)COC(=O)c1c(Br)c(Br)c(Br)c(Br)c1C(=O)OCC(CC)CCCC` (configuration not stated), for which the outcome in [1], in assay [2], in [4], in assay [5], in assay [6] and in [7] was inactive. Further, the call in assay [8], in assay [9] and in assay [10] was inactive. Moreover, the concentration at half-maximal activity (AC50) in assay [3] was 19.9 µM (active).

For the compound `FC(F)(F)C(F)(C(F)(F)F)C(F)(F)C(F)(F)CC1CO1` (configuration not stated), the result in [1], in assay [2], in assay [3], in [4], in assay [5] and in [7] was inactive. Besides, the compound was called inactive in [8], in assay [9] and in [10].

On to `COCCOCCO`, for which the outcome in assay [1], in assay [2], in assay [3], in assay [4], in assay [5] and in assay [6] was inactive. Further, the compound was called inactive in [7], in [8], in [9] and in assay [10].

In the case of `O=C(O)C(F)(F)C(F)(F)C(=O)O`, the result in assay [1], in assay [2], in assay [3], in assay [4], in assay [5] and in assay [7] was inactive. The result in assay [8], in assay [9] and in assay [10] was inactive.

Regarding `Cn1[nH]nnc1=S`, the result in assay [1], in [2], in [3], in assay [4], in assay [5] and in assay [6] was inactive. Besides, the compound was classed as inactive in [7], in assay [8], in assay [9] and in [10].

As for `Oc1ccccc1Br`, the outcome in assay [1], in assay [2], in assay [3], in assay [4], in [5] and in assay [6] was inactive. Besides, the outcome in assay [7], in assay [8], in assay [9] and in assay [10] was inactive.

Take `CC(=O)CCc1ccc2c(c1)OCO2`: the outcome in assay [1], in assay [2], in [4], in assay [5], in assay [6] and in assay [7] was inactive. In addition, the call in assay [8], in assay [9] and in assay [10] was inactive. The half-maximal activity concentration (AC50) in assay [3] was 27.9 µM (active).

`O=S(=O)(F)C(F)(F)C(F)(F)C(F)(F)C(F)(F)C(F)(F)C(F)(F)C(F)(F)C(F)(F)F`: the outcome in [1], in [2], in assay [3], in assay [4], in [5] and in assay [7] was inactive. The compound was called inactive in [8], in assay [9] and in [10].

In the case of `CC(C)Nc1ccc(Nc2ccccc2)cc1`, the result in assay [1], in assay [2], in assay [4], in assay [5], in assay [6] and in assay [7] was inactive. Moreover, the result in assay [8], in [9] and in assay [10] was inactive. Further, the AC50 in [3] is 1.97 µM (active).

Turning to `CCOP(=S)(OCC)SCn1nnc2ccccc2c1=O`, the AC50 is 1.32 µM (active) in assay [1] and 0.673 µM (active) in assay [3]. Besides, the compound was called inactive in [2], in assay [4], in assay [5], in assay [7], in assay [8] and in [9]. Besides, the compound was classed as inactive in assay [10].

For the compound `CC1=C(C(=O)Nc2ccccc2)S(=O)(=O)CCO1`, the result in [1], in assay [4], in [5], in [6], in [7] and in assay [8] was inactive. Further, the call in assay [9] and in assay [10] was inactive. In addition, the AC50 in assay [2] is 19.9 µM (active); in assay [3] it was 5.02 µM (active).

Take `c1cc2c3c(cccc3c1)CC2`: the result in assay [1], in assay [2], in assay [3], in assay [4], in assay [5] and in [6] was inactive. Moreover, the result in assay [7], in [8], in [9] and in [10] was inactive.

As for `Cc1ccc2c(c1N)C(=O)c1ccccc1C2=O`, the result in assay [1], in assay [2], in assay [4], in assay [5], in assay [6] and in assay [7] was inactive. Also, the compound was called inactive in [8], in assay [9] and in [10]. Moreover, the AC50 in assay [3] was 4.09 µM (active).

In the case of `[N-]=[N+]=[N-]`, the outcome in assay [1], in assay [2], in [3], in assay [4], in assay [5] and in assay [6] was inactive. Further, the compound was called inactive in [7], in assay [8], in assay [9] and in [10].

On to `COP(N)(=S)OC`, for which the outcome in assay [1], in assay [2], in assay [4], in [5], in assay [6] and in [7] was inactive. The result in assay [8], in assay [9] and in [10] was inactive. In assay [3], the AC50 is 47 µM (active).

For `COP(=O)(CCC(=O)NCO)OC`, the result in assay [1], in assay [2], in assay [3], in [4], in assay [5] and in [7] was inactive. Further, the outcome in assay [8], in assay [9] and in [10] was inactive.

In the case of `NNC(N)=S`, the outcome in assay [1], in [2], in [3], in [4], in [5] and in assay [7] was inactive. The compound was called inactive in assay [8], in assay [9] and in [10].

In the case of `CCOP(=S)(OCC)SCSc1ccc(Cl)cc1`, the AC50 is 5.81 µM (active) in [1] and 3 µM (active) in assay [3]. Also, the compound was called inactive in assay [2], in [4], in assay [5], in assay [6], in assay [7] and in [8]. For the same compound, the outcome in [9] and in [10] was inactive.

For `Cc1cc(C)c(C(=O)P(=O)(c2ccccc2)c2ccccc2)c(C)c1`, the result in [1], in assay [2], in [4], in assay [6] and in assay [7] was inactive. Besides, the AC50 is 0.199 µM (active) in [3]; 51 µM (active) in assay [5]; 41.1 µM (active) in assay [8]; 53.7 µM (active) in [9]; 45 µM (active) in [10].

For `CCCCOCCOP(=O)(OCCOCCCC)OCCOCCCC`, the outcome in assay [1], in assay [2], in [4], in assay [5], in assay [7] and in assay [8] was inactive. Besides, the result in assay [9] and in [10] was inactive. Also, in assay [3], the AC50 was 1.04 µM (active) and 62.9 µM (active).

Consider `Oc1ccc(I)cc1`, for which the result in assay [1], in assay [2], in assay [3], in assay [4], in [5] and in assay [7] was inactive. Besides, the result in assay [8], in assay [9] and in [10] was inactive.
